From the supplement of paper PMC6522484
± gives the standard deviation of the averaged measurements.

Tests used:
DLD1 [1] = assay: cell viability (CellTiter-Glo) relative to plate median (fraction of plate median); higher = more viable cells; conditions: 5 µM; treatment time 24 h; reporter: 7TFP
Method in brief: (§1)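 Values are well luminescence normalised to the plate median, from either a firefly luciferase or a CellTiterGlo readout on parallel plates. The cells, colorectal cancer lines stably transduced with lentiviral 7TFP or TCF4/Wnt firefly luciferase reporters, were treated with library compounds at a final 5 µM for 24 h. The mean of two independent replicates is listed.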

HCT116 = assay: as above; conditions: 5 µM; treatment time 24 h; reporter: TCF4/Wnt
Method in brief: as §1

SW480 [2] = assay: as above; conditions: 5 µM; treatment time 24 h; reporter: 7TFP
Method in brief: as §1

DLD1 [3] = assay: TCF/Wnt firefly luciferase reporter signal relative to plate median (fraction of plate median); higher = higher Wnt reporter signal; conditions: 5 µM; treatment time 24 h; reporter: 7TFP
Method in brief: as §1

SW480 [4] = assay: as above; conditions: 5 µM; treatment time 24 h; reporter: 7TFP
Method in brief: as §1

Row | SMILES | cell viability (DLD1 [1]) | cell viability (HCT116) | cell viability (SW480 [2]) | TCF/Wnt firefly luciferase reporter signal (DLD1 [3]) | TCF/Wnt firefly luciferase reporter signal (SW480 [4])
1 | Cc1cc2cc3c(C)cc(=O)oc3c(C)c2o1 | 1.07 ± 0.021 | 0.954 ± 0.034 | 1 ± 0.022 | 1.14 ± 0.11 | 0.895 ± 0.037
2 | C[C@@H]1[C@H](O)[C@@H](C)/C=C/C=C/C=C/C=C/C=C/C=C/C=C/[C@H](O[C@@H]2O[C@H](C)[C@@H](O)[C@H](N)[C@@H]2O)C[C@@H]2O[C@](O)(C[C@@H](O)C[C@@H](O)[C@H](O)CC[C@@H](O)C[C@@H](O)CC(=O)O[C@H]1C)C[C@H](O)[C@H]2C(=O)O | 1.04 ± 0.076 | 1 ± 0.096 | 1.02 ± 0.089 | 1.06 ± 0.14 | 1.01 ± 0.018
3 | CC1=C(C/C=C(\C)CCC[C@H](C)CCC[C@H](C)CCCC(C)C)C(=O)c2ccccc2C1=O | 0.9945 ± 0.00071 | 0.988 ± 0.06 | 0.998 ± 0.045 | 0.819 ± 0.03 | 0.92 ± 0.064
4 | CN(C)[C@@H]1C(O)=C(C(=O)NCN2CCCC2)C(=O)[C@@]2(O)C(O)=C3C(=O)c4c(O)cccc4[C@@](C)(O)[C@H]3C[C@@H]12 | 1.08 ± 0.13 | 1.06 | 1.02 ± 0.014 | 0.858 ± 0.067 | 1.04
5 | N[C@@H]1CONC1=O | 1.04 ± 0.11 | 1.05 ± 0.035 | 1.04 ± 0.061 | 1.05 ± 0.028 | 0.969 ± 0.21
6 | CN[C@@H]1[C@H](O[C@H]2[C@H](O[C@H]3[C@H](O)[C@@H](O)[C@H](NC(=N)N)[C@@H](O)[C@@H]3NC(=N)N)O[C@@H](C)[C@]2(O)CO)O[C@@H](CO)[C@H](O)[C@H]1O | 0.9855 ± 0.0078 | 1.13 ± 0.042 | 1.055 ± 0.0071 | 1.18 ± 0.071 | 1.11
7 | Nc1ncnc2c1ncn2[C@@H]1O[C@H](CO)[C@@H](O)[C@@H]1O | 0.9735 ± 0.0078 | 1.01 ± 0.021 | 0.975 ± 0.034 | 1.08 ± 0.064 | 1.05 ± 0.05
8 | Nc1ccn([C@@H]2O[C@H](CO)[C@@H](O)[C@@H]2O)c(=O)n1 | 0.987 ± 0.018 | 0.849 ± 0.092 | 1.1 ± 0.064 | 1.08 ± 0.11 | 0.968 ± 0.14
9 | O=C1NCCN(C(=O)[C@H](Cc2ccccc2)NC(=O)[C@@H]2CCCN2)C1=O [Prolyl-phenylalanyl-diketopiperazine] | 1.04 ± 0.15 | 1.02 ± 0.035 | 1.02 ± 0.021 | 0.984 ± 0.02 | 0.918 ± 0.0014
10 | O=C(O[C@@H]1Cc2c(O)cc(O)cc2O[C@@H]1c1cc(O)c(O)c(O)c1)c1cc(O)c(O)c(O)c1 | 1.03 ± 0.035 | 1.01 ± 0.048 | 1.08 ± 0.014 | 0.974 ± 0.037 | 0.916 ± 0.014
11 | NCCCS(=O)(=O)O | 0.999 ± 0.044 | 0.993 ± 0.052 | 0.974 ± 0.011 | 0.969 ± 0.14 | 1.11 ± 0.05
12 | CCC(Cc1c(I)cc(I)c(N)c1I)C(=O)O (stereo not given) | 1.08 ± 0.057 | 1.05 ± 0.035 | 1.07 ± 0.028 | 1.035 ± 0.0071 | 1.04 ± 0.035
13 | C[C@H](CCC(=O)O)[C@H]1CC[C@H]2[C@@H]3[C@H](O)C[C@@H]4C[C@H](O)CC[C@]4(C)[C@H]3C[C@H](O)[C@]12C | 0.99 ± 0.043 | 1.07 ± 0.15 | 1.04 ± 0.066 | 1.02 ± 0.13 | 1.07 ± 0.035
14 | COc1ccc(-c2cc(=O)c3ccccc3o2)cc1 | 1 ± 0.066 | 0.983 ± 0.11 | 1.03 | 1.28 ± 0.12 | 1.13 ± 0.18
15 | C[C@@H]1CCC[C@H](C)N1NC(=O)c1ccc(Cl)c(S(N)(=O)=O)c1 | 1.04 ± 0.068 | 0.9815 ± 0.00071 | 0.96 ± 0.0071 | 0.993 ± 0.0099 | 0.984 ± 0.052
16 | Nc1c(Br)cc(Br)cc1CN[C@H]1CC[C@H](O)CC1 | 0.914 ± 0.066 | 1.09 ± 0.11 | 0.946 ± 0.029 | 0.944 ± 0.19 | 0.887 ± 0.016
17 | CC(C)NCC(O)c1ccc2ccccc2c1 (stereo not given) | 0.986 ± 0.035 | 1.01 ± 0.042 | 0.977 ± 0.0042 | 0.962 ± 0.097 | 1 ± 0.069
18 | CC(=O)c1ccc2c(c1)N(CCCN(C)C)c1ccccc1S2 | 0.976 ± 0.048 | 0.931 ± 0.037 | 0.964 ± 0.016 | 1.06 ± 0.2 | 0.913 ± 0.12
19 | CC(=O)N[C@@H](Cc1c[nH]c2ccccc12)C(=O)O | 0.953 ± 0.0014 | 0.955 ± 0.093 | 0.985 ± 0.021 | 0.905 ± 0.1 | 0.961 ± 0.016
20 | COc1ccc(-c2oc3cc(OC)c(OC)c(OC)c3c(=O)c2OC)cc1OC | 0.952 ± 0.028 | 1.1 ± 0.014 | 1.06 ± 0.092 | 0.986 ± 0.049 | 1.06 ± 0.17
21 | COc1cccc2c1CCC1CC(=O)CC[C@]21C (stereo not given in full) | 1.06 ± 0.014 | 1.02 ± 0.086 | 1.02 ± 0.035 | 0.972 ± 0.016 | 1.04 ± 0.17
22 | CCOC(=O)CCCCCCCCCCCCC1C=CCC1 (stereo not given) | 0.9375 ± 0.005 | 0.949 ± 0.07 | 0.965 ± 0.05 | 0.869 ± 0.034 | 0.873 ± 0.073
23 | C/C=C/C=C/c1cc2cc3c(c(O)c2c(=O)[nH]1)C1(CC3)C(O)=c2c(=O)c3c(=O)cc(OC)c(=O)c=3c(=O)c2=C1O (stereo not given) [Fredericamycin] | 1.03 ± 0.042 | 0.934 ± 0.022 | 1.04 ± 0.076 | 1.06 ± 0.21 | 0.981 ± 0.084
24 | COc1ccc2c(c1)OCc1c-2oc2cc(OC)ccc12 | 1.05 ± 0.085 | 1.01 ± 0.021 | 1 ± 0.051 | 1.09 ± 0.064 | 1.035 ± 0.0071
25 | CC(C(=O)O)c1ccc(N2Cc3ccccc3C2=O)cc1 (stereo not given) | 0.986 ± 0.035 | 1.06 ± 0.035 | 0.992 ± 0.054 | 0.99 ± 0.14 | 1.05 ± 0.064
26 | Cc1cc(-c2ncc(CC(=O)Nc3ccc(-c4cnccn4)cn3)cc2C)ccn1 | 0.974 ± 0.052 | 0.975 ± 0.032 | 0.914 ± 0.0028 | 0.921 ± 0.042 | 0.847 ± 0.21
27 | c1ccc2[nH]c(-c3cscn3)nc2c1 | 1.02 ± 0.021 | 1.17 ± 0.035 | 1.02 | 1.32 ± 0.16 | 1.18 ± 0.028
28 | CCC(=O)OCC(=O)[C@@]1(OC(=O)CC)[C@@H](C)C[C@H]2[C@@H]3CCC4=CC(=O)C=C[C@]4(C)[C@@]3(Cl)[C@@H](O)C[C@@]21C | 0.958 ± 0.0057 | 0.982 ± 0.11 | 1.01 | 0.94 ± 0.044 | 0.941 ± 0.018
